Records with an inconclusive call do not appear. Entries that show only a call come without a potency. Active and inactive are the calls of the source. Unless noted, the call rests on the fitted dose curve; in most records, active means well fitted curve in the direction sought with a large enough effect; inconclusive means small, poorly fitted or top-dose-only effect, or another doubt; inactive means no such curve, though single readings can be large; an effect the other way counts as inactive or inconclusive.
Assays:
[1] = Cellular Toxicity (caspase-3) HepG2 (AID 654);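 further: cells exposed to compound for 16 hours before reading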
Outline: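 qHTS, HepG2, 1500 cells/well, complete medium; cpd 16 h 37 °C; Caspase-Glo 3/7, 20 min RT; lum. Norm: DMSO vs 100 uM tamoxifen; AC50 Hill fit.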

[2] = Cellular Toxicity (caspase-3) Jurkat (AID 655); settings: Jurkat caspase-3 activation, luminescence, DMSO = 0%, tamoxifen = 100%; at 92.2 µM (top of the series);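 further: cells exposed to compound for 16 h at 37 °C before reading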
Outline: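 Luminescent Caspase-Glo 3/7 read-out (20 min, room temperature) after 16 h compound treatment at 37 C of 5000 Jurkat cells per well. AC50 derived by Hill-equation fitting, scaled between DMSO basal and 100 uM tamoxifen stimulation.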

[3] = Cellular Toxicity (caspase-3) HUV-EC-C (AID 656)
Outline: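 Luminescent Caspase-Glo 3/7 readout after 16 h, 37 °C compound exposure of HUV-EC-C endothelial cells, 1000 per well, complete medium. AC50 derived by Hill fitting, with DMSO as baseline and 100 uM tamoxifen as full activation.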

[4] = Cellular Toxicity (caspase-3) SHSY5Y (AID 657)
Outline: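 Luminescent Caspase-Glo 3/7 read-out, 1 hr room temperature, follows 16 hours of compound treatment of SH-SY5Y cells at 37 °C. Normalization: DMSO basal, 10 uM staurosporine as 100%; AC50 values from Hill-equation concentration-response fits.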

[5] = Cellular Toxicity (caspase-3) MRC-5 (AID 659)
Outline: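 Concentration-dependent caspase 3/7 activation is measured in human normal lung fibroblasts (MRC-5) following 16-hour treatment. AC50 values come from standard Hill-equation modeling of luminescence normalized to DMSO and 10 uM staurosporine.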

[6] = Cellular Toxicity (caspase-3) Mesangial (AID 660);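 further: combined caspase 3 and 7 activity read by Caspase-Glo luminescence; cells exposed to compound for 16 h before the caspase read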
Outline: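 Concentration-response qHTS: compound-induced rise in caspase 3/7 luminescence in human mesangial cells after 16 h, normalized to DMSO and 100 uM tamoxifen controls.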

[7] = Cellular Toxicity (caspase-3) SK-N-SH (AID 661)
Outline: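 Caspase 3/7 activation is measured as a luminescence increase from aminoluciferin released by substrate cleavage in SK-N-SH cells after 16 hr compound treatment; values are AC50 from concentration-response curves.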

[8] = Cellular Toxicity (caspase-3) H-4-II-E (AID 663); settings: Potency: caspase-3 activation;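 further: cells exposed to compound for 16 hr before readout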
Outline: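 Apoptosis induction is scored as increased luminescence from caspase 3/7 substrate cleavage in rat hepatoma H-4-II-E cells exposed to compound for 16 hr. Activity is scaled between DMSO and 100 uM tamoxifen.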

[9] = Cellular Toxicity (caspase-3) Hek293 (AID 664);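 further: cells exposed to compound for 16 h at 37 °C before readout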
Outline: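 Activation of caspase-3/7 is measured as increased luminescence from cleaved peptide-aminoluciferin substrate in HEK293 cells treated 16 hours at 37 °C. AC50 values come from Hill-equation fits of concentration-response data.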

[10] = Cellular Toxicity (caspase-3) N2a (AID 665);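 further: compound exposure lasted 16 h at 37 °C before readout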
Outline: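 Plated mouse neuroblastoma N2a cells received titrated compounds for 16 h in complete medium. Caspase activity was then detected with a peptide-aminoluciferin luminescent reagent.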

[11] = Cellular Toxicity (caspase-3) NIH 3T3 (AID 666);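 further: caspase signal read after 16 h compound exposure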
Outline: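 Concentration-response qHTS in NIH 3T3 mouse fibroblasts scores caspase-3/7 activation as rising luminescence after 16 hr compound exposure. Signals are scaled between DMSO-only and 100 uM tamoxifen.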

[12] = Cellular Toxicity (caspase-3) Renal Proximal Tubule (AID 667);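 further: cells exposed to compound for 16 hours at 37 °C before detection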
Outline: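 Caspase 3/7 activation measured by luminescent aminoluciferin release in primary rat proximal tubule cells after 16 hr compound exposure at 37 °C. AC50 from Hill-fitted concentration-response, scaled between DMSO and 10 uM staurosporine.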

[13] = qHTS assay for small molecule antagonists of peroxisome proliferator-activated receptor delta signaling (AID 588535); settings: HEK293T PPARd-UAS-bla, beta-lactamase FRET ratio, 18 h; 460 nm channel;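 further: cells co-treated with a PPAR-delta agonist as stimulator during compound exposure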
Outline: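 Cell-based beta-lactamase assay in antagonist mode: 4000 HEK293T PPAR-delta-UAS-bla cells per well, 5 hr preincubation then 18 hr compound incubation at 37 C. IC50 obtained by Hill equation fitting.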

[14] = qHTS assay for small molecule agonists of retinoid X receptor alpha signaling (AID 588544); settings: HEK293T RXRa-UAS-bla, beta-lactamase reporter, 18 h; 530 nm emission
[15] = molecular target: Thyroid hormone receptor beta (Homo sapiens) (UniProt P10828); experiment: qHTS assay for small molecule antagonists of thyroid hormone receptor beta signaling (AID 588547; active means well fitted inhibition curve with a large enough effect in the signal ratio, with a control signal flat, not every such curve was filed as active; the % refers to the signal ratio;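 further: cells stimulated with 0.4 nM T3 agonist during compound exposure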); settings: TR-UAS-bla HEK293, beta-lactamase ratio, antagonist mode, 18 h
Outline: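 Inhibition of T3-driven (0.4nM final) beta-lactamase reporter activity was measured over 0.59 nM to 92 uM compound after 18 h at 37 C. The cells were GripTite HEK293 TR-UAS-bla in charcoal/dextran-stripped serum, with CCF4 ratio read-out and IC50 from Hill fits.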

[16] = molecular target: Voltage-gated inwardly rectifying potassium channel KCNH2 (Homo sapiens) (UniProt Q12809); experiment: qHTS Assay for Small Molecule Inhibitors of the Human hERG Channel Activity (AID 588834);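 further: top concentration of the series differs between compounds; lower thallium flux fluorescence means stronger hERG block; nearly all actives have a fitted effect of over 50% in size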
Outline: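 Kinetic FDSS fluorescence; U2OS + hERG BacMam (~100 virus particles/cell); FluxOR Tl+ flux; ~10 min cpd; AC50 (Hill).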

[17] = qHTS assay for small molecule agonists of the antioxidant response element (ARE) signaling pathway (AID 651741; active means well fitted activation curve with a large enough effect in the signal ratio; the % refers to the signal ratio)
Outline: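 Seeding 2,000 ARE-bla HepG2 cells per well preceded a 5 h incubation at 37 C/5% CO2 and a 16 h compound exposure at 37 C. Beta-lactamase reporter activity was then quantified by fluorescence after 2 h with LiveBLAzer B/G FRET substrate.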

[18] = qHTS assay for small molecule disruptors of the mitochondrial membrane potential - 5 hr assay (AID 651755; calls by dose curve; further: nearly all actives have a fitted effect of over 40% in size)
Outline: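 HepG2, 2,000 cells/well, overnight attach; cpd or DMSO 5 hr, 37C/5% CO2; Mito-MPS 30 min 37C; fluor 490/535 + 540/590 nm.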

[19] = molecular target: Nuclear receptor ROR-gamma (Homo sapiens) (UniProt P51449); experiment: qHTS assay for small molecule antagonists of the retinoid-related orphan receptor gamma (ROR-gamma) signaling pathway (AID 651802);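 further: CHO cells with doxycycline-induced ROR-gamma expression; luciferase reporter luminescence driven by ROR response element; nearly all actives have a fitted effect of over 60% in size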
Outline: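 Antagonism is scored as a fall in luminescence from a RORE-luciferase reporter in CHO cells expressing ROR under a TET-inducible promoter, measured 16hr after doxycycline induction in the presence of compound.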

[20] = molecular target: Nuclear receptor subfamily 1 group I member 2 (Rattus norvegicus) (UniProt Q9R1A7); experiment: qHTS assay for small molecule activators of the rat pregnane X receptor (rPXR) signaling pathway (AID 651751; call rule not given here); settings: rPXR reporter cells, luciferase (One-Glo), 24 h
Chain of Nuclear receptor subfamily 1 group I member 2 (Rattus norvegicus) (Q9R1A7 whole entry, looked up): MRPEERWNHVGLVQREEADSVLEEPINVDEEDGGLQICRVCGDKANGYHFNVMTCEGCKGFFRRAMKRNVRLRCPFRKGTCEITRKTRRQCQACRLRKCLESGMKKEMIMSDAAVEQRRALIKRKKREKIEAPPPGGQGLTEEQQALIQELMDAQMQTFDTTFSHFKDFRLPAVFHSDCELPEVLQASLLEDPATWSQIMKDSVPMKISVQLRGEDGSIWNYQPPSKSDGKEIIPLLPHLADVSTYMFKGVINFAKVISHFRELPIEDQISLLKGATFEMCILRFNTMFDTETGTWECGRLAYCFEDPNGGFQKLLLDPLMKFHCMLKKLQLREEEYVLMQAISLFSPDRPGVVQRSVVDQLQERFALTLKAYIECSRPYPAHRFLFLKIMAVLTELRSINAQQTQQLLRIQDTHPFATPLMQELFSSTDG

Chain of Thyroid hormone receptor beta (Homo sapiens) (P10828 whole entry, looked up): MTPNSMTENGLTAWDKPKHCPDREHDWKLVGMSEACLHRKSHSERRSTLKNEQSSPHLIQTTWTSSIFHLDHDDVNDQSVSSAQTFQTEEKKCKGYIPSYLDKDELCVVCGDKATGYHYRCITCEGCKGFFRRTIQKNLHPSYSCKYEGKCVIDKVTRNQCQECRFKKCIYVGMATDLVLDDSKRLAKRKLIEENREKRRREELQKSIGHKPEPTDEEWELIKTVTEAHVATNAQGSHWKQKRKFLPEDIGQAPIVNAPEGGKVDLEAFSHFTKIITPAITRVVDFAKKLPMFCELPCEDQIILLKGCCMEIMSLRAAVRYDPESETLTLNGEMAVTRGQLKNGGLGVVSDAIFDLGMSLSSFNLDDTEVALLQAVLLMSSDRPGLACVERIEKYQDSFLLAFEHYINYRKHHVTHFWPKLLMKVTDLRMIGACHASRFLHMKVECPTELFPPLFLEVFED
Chain of Voltage-gated inwardly rectifying potassium channel KCNH2 (Homo sapiens) (Q12809 whole entry, looked up): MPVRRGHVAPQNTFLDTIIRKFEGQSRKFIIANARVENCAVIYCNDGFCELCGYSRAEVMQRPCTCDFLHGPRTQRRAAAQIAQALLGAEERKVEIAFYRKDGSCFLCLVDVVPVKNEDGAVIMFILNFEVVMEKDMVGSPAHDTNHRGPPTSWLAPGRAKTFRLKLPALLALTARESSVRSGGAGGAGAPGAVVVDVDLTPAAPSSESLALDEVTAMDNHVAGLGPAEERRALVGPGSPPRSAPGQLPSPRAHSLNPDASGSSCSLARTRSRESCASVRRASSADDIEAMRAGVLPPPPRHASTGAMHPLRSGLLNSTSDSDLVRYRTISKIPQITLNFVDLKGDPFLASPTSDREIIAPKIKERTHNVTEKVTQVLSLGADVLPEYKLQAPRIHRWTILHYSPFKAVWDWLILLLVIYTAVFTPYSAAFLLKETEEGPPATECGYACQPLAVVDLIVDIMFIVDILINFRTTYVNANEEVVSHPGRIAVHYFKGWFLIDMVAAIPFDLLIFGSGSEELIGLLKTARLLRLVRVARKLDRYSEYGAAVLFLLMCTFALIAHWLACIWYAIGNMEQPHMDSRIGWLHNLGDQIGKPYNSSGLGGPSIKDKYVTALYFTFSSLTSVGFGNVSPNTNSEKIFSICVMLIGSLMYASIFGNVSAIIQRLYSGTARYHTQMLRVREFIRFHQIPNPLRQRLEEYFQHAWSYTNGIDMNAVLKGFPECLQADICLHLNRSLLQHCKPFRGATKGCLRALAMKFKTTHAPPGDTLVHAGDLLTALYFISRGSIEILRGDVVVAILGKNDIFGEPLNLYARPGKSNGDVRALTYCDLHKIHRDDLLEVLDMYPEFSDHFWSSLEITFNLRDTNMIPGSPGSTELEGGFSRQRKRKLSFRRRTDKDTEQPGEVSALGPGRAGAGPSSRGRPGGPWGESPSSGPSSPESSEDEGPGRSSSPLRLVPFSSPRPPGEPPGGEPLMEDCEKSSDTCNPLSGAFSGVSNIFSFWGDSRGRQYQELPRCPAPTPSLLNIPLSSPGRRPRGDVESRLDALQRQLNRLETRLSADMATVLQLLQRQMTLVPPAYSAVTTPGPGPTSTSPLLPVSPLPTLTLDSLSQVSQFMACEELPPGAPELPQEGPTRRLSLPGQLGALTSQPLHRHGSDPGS
Chain of Nuclear receptor ROR-gamma (Homo sapiens) (P51449 whole entry, looked up): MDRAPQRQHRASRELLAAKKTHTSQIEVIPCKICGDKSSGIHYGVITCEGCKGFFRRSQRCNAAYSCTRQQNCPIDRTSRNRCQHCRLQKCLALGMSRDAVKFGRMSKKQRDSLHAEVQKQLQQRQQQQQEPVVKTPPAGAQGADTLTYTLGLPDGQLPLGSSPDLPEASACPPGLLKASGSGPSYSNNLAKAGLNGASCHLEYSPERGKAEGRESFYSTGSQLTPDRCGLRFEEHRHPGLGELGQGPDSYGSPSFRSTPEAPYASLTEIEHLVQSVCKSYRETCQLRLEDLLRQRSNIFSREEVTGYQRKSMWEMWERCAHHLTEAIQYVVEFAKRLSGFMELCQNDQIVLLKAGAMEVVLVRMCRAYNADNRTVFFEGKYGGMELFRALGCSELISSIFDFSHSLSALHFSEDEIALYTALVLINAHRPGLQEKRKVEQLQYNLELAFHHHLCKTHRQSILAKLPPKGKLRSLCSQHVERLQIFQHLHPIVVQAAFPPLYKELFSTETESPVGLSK

Compound	outcome [1]	caspase-3 activation [2]	outcome [3]	outcome [4]	outcome [5]	outcome [6]	outcome [7]	Potency [8]	outcome [9]	outcome [10]	outcome [11]	outcome [12]	max response [13] [%]	max response [14] [%]	activity change % (negative = inhibition) [15]	Potency [16]	Potency [17]	Potency [18]	Potency [19]	max response [20]
C=CC(=C)CCC=C(C)C	inactive	-0.362% (inactive)	inactive	inactive	inactive	inactive	inactive	inactive	inactive	inactive	inactive	inactive	-12.1	1.9	9.36% (inactive)	inactive	inactive	inactive	inactive	2.22% (inactive)
COc1cc(/C=C/c2ccccc2)oc(=O)c1	inactive	-4.56% (inactive)	inactive	inactive	inactive	inactive	inactive	inactive	inactive	inactive	inactive	inactive	-19.2	–	-8.32% (inactive)	inactive	–	inactive	inactive	–
O=C(O)c1ccccc1	inactive	0.102% (inactive)	inactive	inactive	inactive	inactive	inactive	inactive	inactive	inactive	inactive	inactive	–	-9.66	–	inactive	inactive	inactive	inactive	-2.75% (inactive)
C=CC(C)(CCC=C(C)C)OC(C)=O (stereo not given)	–	–	–	–	–	–	–	–	–	–	–	–	-1.31	-5.34	-2.58% (inactive)	–	inactive	–	–	1.82% (inactive)
